# Data reported in the supplement of paper PMC4466236.
# Over roughly 33,000 sequences, “E-score (dimensionless, -0.5 to 0.5)” has its median near -0.058; the highest 2% begin near 0.35. This excerpt belongs to a sample that is enriched for the highest values.
# System: MvaT
# Test: PBM 8-mer E-score (mean of HK and ME arrays) (E-score (dimensionless, -0.5 to 0.5)); higher = stronger relative binding preference
# Method in brief: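 Full-length P. aeruginosa MvaT carrying an N-terminal glutathione S-transferase tag was tested by protein binding microarray following a previously described protocol. Two universal double-stranded 60-mer arrays, ME and HK, were used, each with a constant 25-mer primer region and a variable 35-mer region covering all 8-mers. The rank-based E-score is the mean of the two arrays, parsed with a custom script. Its range runs from -0.5 to 0.5 for each 8-mer.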
row,Sequence,PBM 8-mer E-score
1,ACAATTAA,0.347
2,ATATAAGA,0.388
3,ACATACAA,0.362
4,AAAACAAG,0.122
5,ACACATAA,0.273
6,AACTTACT,0.335
7,AGAATTTA,0.262
8,AGATATCC,-0.0391
9,GGTTAAAC,0.0681
10,CTATATGC,0.227
11,ATAAAATG,0.249
12,AACATTAA,0.397
13,GATATGTA,0.282
14,TAAAAAAA,0.321
15,CGTAATAA,0.398
16,AGATAAAA,0.178
17,CGAATTTA,0.157
18,ATTTATTG,0.379
19,ATACTGGG,0.00507
20,CCTGGCGC,-0.207
21,AGTAAATG,0.175
22,GAACCTGA,-0.0412

row,Sequence,PBM 8-mer E-score
1,CGTTATAG,0.2
2,CGGTTTCC,-0.194
3,ATAGTATA,0.38
4,AAAAAAGG,0.0491
5,ATACATAT,0.394
6,TAGTTAAA,0.273
7,AGAATTTC,0.122
8,GGGGCCAA,-0.225
9,AAGACATG,0.0346
10,GATTAAGA,0.157
11,CAGGGTCG,-0.317
12,CAGTTGAC,0.0902
13,TCCTGTCA,-0.158
14,GATTTAAA,0.395
15,AATGTAAG,0.293
16,CATATTAG,0.305
17,ATGATAAT,0.292
18,CCATACGC,-0.202
19,GTTTTAAA,0.282
20,CCTAAATA,0.226
21,CACTGCTC,-0.18
22,ACTAGTAT,0.357

row,Sequence,PBM 8-mer E-score
1,CATAACTA,0.286
2,GTAAGTAA,0.207
3,ATAAACTG,0.175
4,AGAGCGCG,-0.146
5,CAATTTTA,0.293
6,CACTATTC,0.0563
7,AGGAGGAA,-0.174
8,GATATACA,0.205
9,TAATTGTA,0.305
10,CCTAATAA,0.266
11,ATTAAAGA,0.264
12,CCTATTTC,0.0116
13,ACGGGGAT,-0.00987
14,ACATTTAG,0.177
15,ATTAATCA,0.405
16,ACACATTG,0.113
17,CGGAGACA,0.0514
18,ATTTTTCC,0.0867
19,CTGAATTA,0.266
20,ACGAGTAC,0.047
21,GTAAATAA,0.366
22,CAATATCA,0.304

row,Sequence,PBM 8-mer E-score
1,ACTCAGAT,0.101
2,GACGTTGC,-0.0956
3,CTTTATAC,0.264
4,TAATACTA,0.37
5,AGTTCTGA,0.144
6,AACTATAG,0.236
7,CTTAAACA,0.156
8,CTATTAAC,0.315
9,ATAATCTA,0.344
10,AAATAAGT,0.38
11,CGCACGTA,-0.1
12,GTGCAAAC,0.0651
13,ATTCGGTG,-0.00558
14,AACATATA,0.419
15,CAAGCCTG,-0.209
16,GCCCGACC,-0.267
17,AATTATTA,0.438
18,CAGTTGCG,-0.0888
19,CTAAGTAG,0.0522
20,ATTTATAG,0.342
